# Source: the supplement of paper PMC10037445
# Several values for one entry are separate records, joined by “and”; a condition that tells them apart may be missing. Equal values may be shown once. Over roughly 2,900 compounds, “NF-kB SEAP reporter activity, fold change vs agonist alone” has its median near 0.99; the highest 2% begin near 2.6. The full list was thinned out, with the highest values kept by preference.
# What was measured:
# RAW-Dual [1] = test: NF-kB SEAP reporter activity, fold change vs agonist alone; cytotoxicity flag (confluency mask): not cytotoxic; higher = enhanced NF-kB activity
# Summary of the method: (§1)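 After 50 nL of library stock was delivered by pin tool to RAW-Dual macrophages (50,000 cells/well, DMEM, 384-well plates), a PRR agonist was added 1 h later and the plates were kept at 37 °C, 5% CO2. Twenty hours later, IRF was read from supernatant by QuantiLuc luminescence and NF-κB by QuantiBlue absorbance at 620 nm. Reporter activity is stated as fold change over agonist-alone wells. Wells with IncuCyte confluency under 70% of agonist controls in both mask sets were counted as cytotoxic.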
# RAW-Dual [2] = test: NF-kB SEAP reporter activity, fold change vs agonist alone; higher = enhanced NF-kB activity
# Summary of the method: as §1
# RAW-Dual [3] = test: NF-kB SEAP reporter activity, fold change vs agonist alone; cytotoxicity flag (confluency mask): cytotoxic (confluency <70% of control); higher = enhanced NF-kB activity
# Summary of the method: as §1
# [4] = agonist: ODN 1826 (TLR9) 0.5 ug/mL
# [5] = agonist: Pam2CSK4 (TLR2/6) 0.1 ug/mL
# [6] = agonist: Pam3CSK4 (TLR2/1) 0.1 ug/mL
# [7] = library stock concentration (final ~1000-fold dilution): 10 mM, cytotoxicity flag (confluency mask): not cytotoxic, agonist: Imiquimod (TLR7) […]
# [8] = library stock concentration (final ~1000-fold dilution): 10 mM, cytotoxicity flag (confluency mask): not cytotoxic, agonist: MPLA (TLR4) […]
structure (smiles),measurement,setting,value
Nc1ncnc2[nH]nc(Nc3ccc(F)cc3)c12 (library stock concentration (final ~1000-fold dilution): 10 mM),NF-kB SEAP reporter activity,RAW-Dual [1]; agonist: LPS (TLR4) 0.1 ug/mL,6.5
same,NF-kB SEAP reporter activity,RAW-Dual [1]; [4],1.43
same,NF-kB SEAP reporter activity,RAW-Dual [1]; [5],0.872
same,NF-kB SEAP reporter activity,RAW-Dual [1]; [6],1.26
Fc1ccc(CNc2ncnc3ccc(F)cc23)cc1,NF-kB SEAP reporter activity,RAW-Dual [2]; [7],0.988
same,NF-kB SEAP reporter activity,RAW-Dual [2]; [8],1.47
Nc1ncnc2[nH]nc(Nc3ccc(F)cc3)c12,NF-kB SEAP reporter activity,RAW-Dual [2]; [7],1.13
same,NF-kB SEAP reporter activity,RAW-Dual [2]; [8],2.6
COc1cc2c(cc1Cc1cccc(Cl)c1F)c(=O)c(C(=O)O)cn2C(CO)C(C)C (stereo unspecified) (library stock concentration (final ~1000-fold dilution): 10 mM),NF-kB SEAP reporter activity,RAW-Dual [1]; agonist: LPS (TLR4) 0.1 ug/mL,1.45
same,NF-kB SEAP reporter activity,RAW-Dual [1]; [4],1.08
same,NF-kB SEAP reporter activity,RAW-Dual [1]; [5],0.664
same,NF-kB SEAP reporter activity,RAW-Dual [1]; [6],0.625
COc1cc2c(cc1Cc1cccc(Cl)c1F)c(=O)c(C(=O)O)cn2C(CO)C(C)C (stereo unspecified),NF-kB SEAP reporter activity,RAW-Dual [2]; [7],1.06
same,NF-kB SEAP reporter activity,RAW-Dual [2]; [8],1.17
O=C1c2ccc(O)cc2C(=O)c2ccc(O)cc21,NF-kB SEAP reporter activity,RAW-Dual [2]; [8],1.26
O=C1c2ccc(O)cc2C(=O)c2ccc(O)cc21 (library stock concentration (final ~1000-fold dilution): 10 mM),NF-kB SEAP reporter activity,RAW-Dual [1]; agonist: LPS (TLR4) 0.1 ug/mL,1.38
same,NF-kB SEAP reporter activity,RAW-Dual [1]; [4],1.04
same,NF-kB SEAP reporter activity,RAW-Dual [1]; [5],1.32
same,NF-kB SEAP reporter activity,RAW-Dual [1]; [6],1.16
Nc1nc(F)nc2c1ncn2C1OC(COP(=O)(O)O)C(O)C1O (stereo unspecified) (library stock concentration (final ~1000-fold dilution): 10 mM),NF-kB SEAP reporter activity,RAW-Dual [1]; agonist: LPS (TLR4) 0.1 ug/mL,1.14
same,NF-kB SEAP reporter activity,RAW-Dual [1]; [4],1.01
same,NF-kB SEAP reporter activity,RAW-Dual [1]; [5],1
same,NF-kB SEAP reporter activity,RAW-Dual [1]; [6],1.15
Nc1nc(F)nc2c1ncn2C1OC(COP(=O)(O)O)C(O)C1O (stereo unspecified),NF-kB SEAP reporter activity,RAW-Dual [2]; [7],0.903
same,NF-kB SEAP reporter activity,RAW-Dual [2]; [8],1.03
O=C(c1ccccc1)c1ccc2nc(NC(=O)c3csc(C4CCN(c5ncnc6ccsc56)CC4)n3)[nH]c2c1 (library stock concentration (final ~1000-fold dilution): 10 mM),NF-kB SEAP reporter activity,RAW-Dual [1]; agonist: LPS (TLR4) 0.1 ug/mL,2.75 and 2.17
same,NF-kB SEAP reporter activity,RAW-Dual [1]; [4],1.57 and 1.25
same,NF-kB SEAP reporter activity,RAW-Dual [1]; [5],0.384 and 0.435
same,NF-kB SEAP reporter activity,RAW-Dual [1]; [6],0.694 and 0.75
CNC(C)C(=O)NC(C(=O)N1CCCC1C(=O)NC1c2ccccc2CC1OCC#CC#CCOC1Cc2ccccc2C1NC(=O)C1CCCN1C(=O)C(NC(=O)C(C)NC)C1CCCCC1)C1CCCCC1 (stereo unspecified) (library stock concentration (final ~1000-fold dilution): 10 mM water),NF-kB SEAP reporter activity,RAW-Dual [3]; agonist: LPS (TLR4) 0.1 ug/mL,0.764
same,NF-kB SEAP reporter activity,RAW-Dual [3]; [4],1.11
same,NF-kB SEAP reporter activity,RAW-Dual [3]; [5],0.798
same,NF-kB SEAP reporter activity,RAW-Dual [3]; [6],0.718
CNC(C)C(=O)NC(C(=O)N1CCCC1C(=O)NC1c2ccccc2CC1OCC#CC#CCOC1Cc2ccccc2C1NC(=O)C1CCCN1C(=O)C(NC(=O)C(C)NC)C1CCCCC1)C1CCCCC1 (stereo unspecified),NF-kB SEAP reporter activity,"RAW-Dual [2]; library stock concentration (final ~1000-fold dilution): 10 mM water, cytotoxicity flag (confluency mask): cytotoxic (confluency <70% of control), agonist: Imiquimod (TLR7) […]",0.836
same,NF-kB SEAP reporter activity,"RAW-Dual [2]; library stock concentration (final ~1000-fold dilution): 10 mM water, cytotoxicity flag (confluency mask): cytotoxic (confluency <70% of control), agonist: MPLA (TLR4) […]",0.786
CC1(F)C(O)C(CO)OC1n1ccc(=O)[nH]c1=O (stereo unspecified),NF-kB SEAP reporter activity,RAW-Dual [2]; [8],1.02
CC1(F)C(O)C(CO)OC1n1ccc(=O)[nH]c1=O (stereo unspecified) (library stock concentration (final ~1000-fold dilution): 10 mM),NF-kB SEAP reporter activity,RAW-Dual [1]; agonist: LPS (TLR4) 0.1 ug/mL,1.26
same,NF-kB SEAP reporter activity,RAW-Dual [1]; [4],0.945
same,NF-kB SEAP reporter activity,RAW-Dual [1]; [5],0.82
same,NF-kB SEAP reporter activity,RAW-Dual [1]; [6],0.78
CC1COCCN1c1cc(-c2ccnn2C)c2ccnc(-c3ccn[nH]3)c2n1.Cl (stereo unspecified),NF-kB SEAP reporter activity,RAW-Dual [2]; [7],1.48
same,NF-kB SEAP reporter activity,RAW-Dual [2]; [8],2.05
CC1COCCN1c1cc(-c2ccnn2C)c2ccnc(-c3ccn[nH]3)c2n1.Cl (stereo unspecified) (library stock concentration (final ~1000-fold dilution): 10 mM),NF-kB SEAP reporter activity,RAW-Dual [1]; agonist: LPS (TLR4) 0.1 ug/mL,1.89
same,NF-kB SEAP reporter activity,RAW-Dual [1]; [4],0.957
same,NF-kB SEAP reporter activity,RAW-Dual [1]; [5],1.09
same,NF-kB SEAP reporter activity,RAW-Dual [1]; [6],1.19
CC(C)NCC(O)COc1cccc2ccccc12.Cl (stereo unspecified) (library stock concentration (final ~1000-fold dilution): 10 mM),NF-kB SEAP reporter activity,RAW-Dual [1]; agonist: LPS (TLR4) 0.1 ug/mL,0.913
same,NF-kB SEAP reporter activity,RAW-Dual [1]; [4],0.94
same,NF-kB SEAP reporter activity,RAW-Dual [1]; [5],0.822
same,NF-kB SEAP reporter activity,RAW-Dual [1]; [6],1.08
CC(C)NCC(O)COc1cccc2ccccc12.Cl (stereo unspecified),NF-kB SEAP reporter activity,RAW-Dual [2]; [7],1.07
same,NF-kB SEAP reporter activity,RAW-Dual [2]; [8],1.04
CNCCN(C)Cc1c[nH]nc1-c1ccc(OC2CC(OCCC3CCOCC3)C2)cc1.Cl.Cl (stereo unspecified),NF-kB SEAP reporter activity,RAW-Dual [2]; [7],0.935
same,NF-kB SEAP reporter activity,RAW-Dual [2]; [8],1.07
CNCCN(C)Cc1c[nH]nc1-c1ccc(OC2CC(OCCC3CCOCC3)C2)cc1.Cl.Cl (stereo unspecified) (library stock concentration (final ~1000-fold dilution): 10 mM),NF-kB SEAP reporter activity,RAW-Dual [1]; agonist: LPS (TLR4) 0.1 ug/mL,0.836
same,NF-kB SEAP reporter activity,RAW-Dual [1]; [4],0.674
same,NF-kB SEAP reporter activity,RAW-Dual [1]; [5],0.874
same,NF-kB SEAP reporter activity,RAW-Dual [1]; [6],0.586
CCCOc1ccc(CCc2nc3cc(-c4c(C)noc4C)ccc3n2CCN2CCOCC2)cc1.Cl,NF-kB SEAP reporter activity,RAW-Dual [2]; [7],1.53
same,NF-kB SEAP reporter activity,RAW-Dual [2]; [8],1.98
CCCOc1ccc(CCc2nc3cc(-c4c(C)noc4C)ccc3n2CCN2CCOCC2)cc1.Cl (library stock concentration (final ~1000-fold dilution): 10 mM),NF-kB SEAP reporter activity,RAW-Dual [1]; agonist: LPS (TLR4) 0.1 ug/mL,2.48
same,NF-kB SEAP reporter activity,RAW-Dual [1]; [4],1.9
same,NF-kB SEAP reporter activity,RAW-Dual [1]; [5],0.609
same,NF-kB SEAP reporter activity,RAW-Dual [1]; [6],1.04
COc1ccc(CCc2nc3cc(-c4c(C)noc4C)ccc3n2CC(C)N2CCOCC2)cc1Cl (stereo unspecified) (library stock concentration (final ~1000-fold dilution): 10 mM),NF-kB SEAP reporter activity,RAW-Dual [1]; agonist: LPS (TLR4) 0.1 ug/mL,4.47
same,NF-kB SEAP reporter activity,RAW-Dual [1]; [4],2.49
same,NF-kB SEAP reporter activity,RAW-Dual [1]; [5],1.06
same,NF-kB SEAP reporter activity,RAW-Dual [1]; [6],2.27
COc1ccc(CCc2nc3cc(-c4c(C)noc4C)ccc3n2CC(C)N2CCOCC2)cc1Cl (stereo unspecified),NF-kB SEAP reporter activity,RAW-Dual [2]; [7],1.51
same,NF-kB SEAP reporter activity,RAW-Dual [2]; [8],2.65
Cc1nc2cc(F)c(F)cc2n1-c1cncc(Nc2ccc(C(F)(F)F)cc2)n1 (library stock concentration (final ~1000-fold dilution): 10 mM),NF-kB SEAP reporter activity,RAW-Dual [1]; agonist: LPS (TLR4) 0.1 ug/mL,1.36
same,NF-kB SEAP reporter activity,RAW-Dual [1]; [4],1.31
same,NF-kB SEAP reporter activity,RAW-Dual [1]; [5],0.571
same,NF-kB SEAP reporter activity,RAW-Dual [1]; [6],0.582
Cc1nc2cc(F)c(F)cc2n1-c1cncc(Nc2ccc(C(F)(F)F)cc2)n1,NF-kB SEAP reporter activity,RAW-Dual [2]; [7],1.56
same,NF-kB SEAP reporter activity,RAW-Dual [2]; [8],1.33
